Inhibition data for five compounds are collected here from ChEMBL document CHEMBL1961873, “Compounds: GSK PKIS; Assays: Nanosyn kinase panel” (2012).

The target in assay [1] is Calcium/calmodulin-dependent protein kinase type II subunit alpha (Homo sapiens) (UniProt Q9UQM7). The settings on record: at 1 µM.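 Also: reported value is a mean percent inhibition of CAMK2A.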
Assay [2] addresses Calcium/calmodulin-dependent protein kinase type II subunit delta (Homo sapiens) (UniProt Q13557). The conditions noted are these: at 0.1 µM.
Assay [3] shares this target. The settings on record: at 1 µM.
For assay [4], the target named is T1, Calcium/calmodulin-dependent protein kinase type IV (Homo sapiens) (UniProt Q16566).
T1 sequence (whole entry): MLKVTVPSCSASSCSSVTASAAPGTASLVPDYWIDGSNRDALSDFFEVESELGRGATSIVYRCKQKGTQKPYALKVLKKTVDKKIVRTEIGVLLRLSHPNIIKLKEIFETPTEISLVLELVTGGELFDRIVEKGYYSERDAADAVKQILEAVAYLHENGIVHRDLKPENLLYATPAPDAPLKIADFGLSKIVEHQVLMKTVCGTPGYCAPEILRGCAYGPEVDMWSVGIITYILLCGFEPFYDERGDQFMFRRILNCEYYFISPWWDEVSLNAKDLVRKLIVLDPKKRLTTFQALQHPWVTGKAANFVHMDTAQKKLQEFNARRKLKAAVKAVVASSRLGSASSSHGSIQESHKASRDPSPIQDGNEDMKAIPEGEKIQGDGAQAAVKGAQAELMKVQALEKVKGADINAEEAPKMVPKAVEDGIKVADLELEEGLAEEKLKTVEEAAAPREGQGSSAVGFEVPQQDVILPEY
The conditions noted are these: at 0.1 µM.

Assay [5] concerns the target T1, Calcium/calmodulin-dependent protein kinase type IV (Homo sapiens). The conditions noted are these: at 1 µM.
The target in assay [6] is T2, Serine/threonine-protein kinase Chk1 (Homo sapiens) (UniProt O14757).
T2 sequence (whole entry): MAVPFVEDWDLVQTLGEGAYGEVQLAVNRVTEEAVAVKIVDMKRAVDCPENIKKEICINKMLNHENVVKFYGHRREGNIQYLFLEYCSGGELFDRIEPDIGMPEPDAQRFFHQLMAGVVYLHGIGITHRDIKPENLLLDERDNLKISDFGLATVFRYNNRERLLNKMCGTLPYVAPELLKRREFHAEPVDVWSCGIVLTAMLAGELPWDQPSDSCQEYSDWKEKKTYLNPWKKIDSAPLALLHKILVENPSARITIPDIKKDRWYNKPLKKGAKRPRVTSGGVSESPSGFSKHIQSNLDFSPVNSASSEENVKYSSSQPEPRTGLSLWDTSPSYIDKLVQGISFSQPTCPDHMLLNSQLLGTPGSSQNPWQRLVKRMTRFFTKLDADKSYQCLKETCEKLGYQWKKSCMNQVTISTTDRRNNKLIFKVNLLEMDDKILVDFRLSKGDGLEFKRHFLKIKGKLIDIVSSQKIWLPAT
The conditions noted are these: at 0.1 µM.

Assay [7] concerns the target T2, Serine/threonine-protein kinase Chk1 (Homo sapiens). The conditions noted are these: at 1 µM.
For assay [8], the target named is Serine/threonine-protein kinase Chk2 (Homo sapiens) (UniProt O96017). The settings on record: at 0.1 µM.
The target is the same in assay [9]. The settings on record: at 1 µM.
The target of assay [10] is Death-associated protein kinase 1 (Homo sapiens) (UniProt P53355). The conditions noted are these: at 0.1 µM.
Assay [11] shares this target. The conditions noted are these: at 1 µM.
For assay [12], the target named is T3, Serine/threonine-protein kinase DCLK2 (Homo sapiens) (UniProt Q8N568).
T3 sequence (whole entry): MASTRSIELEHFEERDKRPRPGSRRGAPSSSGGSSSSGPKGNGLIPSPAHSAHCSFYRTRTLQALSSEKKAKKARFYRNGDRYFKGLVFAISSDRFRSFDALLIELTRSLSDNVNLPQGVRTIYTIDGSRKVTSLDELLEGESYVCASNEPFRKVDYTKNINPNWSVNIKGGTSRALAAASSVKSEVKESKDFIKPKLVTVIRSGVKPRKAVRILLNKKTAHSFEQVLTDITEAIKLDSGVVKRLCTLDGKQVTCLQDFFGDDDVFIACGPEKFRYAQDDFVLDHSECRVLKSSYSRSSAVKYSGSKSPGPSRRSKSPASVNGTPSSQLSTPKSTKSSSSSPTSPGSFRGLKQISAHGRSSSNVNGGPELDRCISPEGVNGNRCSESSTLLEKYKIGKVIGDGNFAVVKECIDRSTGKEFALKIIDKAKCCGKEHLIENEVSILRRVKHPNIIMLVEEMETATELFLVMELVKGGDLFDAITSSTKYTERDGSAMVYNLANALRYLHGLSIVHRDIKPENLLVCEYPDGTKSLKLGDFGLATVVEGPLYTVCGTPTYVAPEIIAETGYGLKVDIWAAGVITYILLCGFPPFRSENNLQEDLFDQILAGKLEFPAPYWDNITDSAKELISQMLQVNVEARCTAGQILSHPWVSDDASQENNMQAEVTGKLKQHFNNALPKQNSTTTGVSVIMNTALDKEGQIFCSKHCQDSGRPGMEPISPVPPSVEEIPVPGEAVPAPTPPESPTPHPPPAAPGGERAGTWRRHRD
The settings on record: at 0.1 µM.

Assay [13] deals with T3, Serine/threonine-protein kinase DCLK2 (Homo sapiens). The settings on record: at 1 µM.
Assay [14] deals with MAP kinase-activated protein kinase 2 (Homo sapiens) (UniProt P49137). The conditions noted are these: at 0.1 µM.
Assay [15] has the same target. The settings on record: at 1 µM.
Assay [16] addresses MAP kinase-activated protein kinase 3 (Homo sapiens) (UniProt Q16644). The settings on record: at 0.1 µM.
Assay [17] has the same target. The settings on record: at 1 µM.
Assay [18] concerns the target Serine/threonine-protein kinase MARK1 (Homo sapiens) (UniProt Q9P0L2). The conditions noted are these: at 0.1 µM.
Assay [19] shares this target. The settings on record: at 1 µM.
For assay [20], the target named is MAP/microtubule affinity-regulating kinase 3 (Homo sapiens) (UniProt P27448). The settings on record: at 0.1 µM.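 Also: mean percent inhibition of MARK3 kinase activity, measured within the GSK PKIS screening panel.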

Several values for one entry are separate records, joined by “and”; a condition that tells them apart may be missing. Identical values can stand only once.

For orientation: inhibition means the change of the read-out against control, counted positive when it falls.

MAP kinase-activated protein kinase 3 (Homo sapiens), sequence (Q16644 whole entry, looked up): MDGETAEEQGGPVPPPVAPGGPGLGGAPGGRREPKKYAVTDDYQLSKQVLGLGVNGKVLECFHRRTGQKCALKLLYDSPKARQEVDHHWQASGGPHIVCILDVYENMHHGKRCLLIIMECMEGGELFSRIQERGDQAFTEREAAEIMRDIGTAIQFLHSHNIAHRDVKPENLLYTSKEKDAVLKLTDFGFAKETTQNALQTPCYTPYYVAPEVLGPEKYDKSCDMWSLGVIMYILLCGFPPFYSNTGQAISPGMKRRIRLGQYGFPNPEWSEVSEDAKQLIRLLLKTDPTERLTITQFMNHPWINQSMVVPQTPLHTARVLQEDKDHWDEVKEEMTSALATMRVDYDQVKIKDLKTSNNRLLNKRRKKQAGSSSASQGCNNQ
Serine/threonine-protein kinase MARK1 (Homo sapiens), sequence (Q9P0L2 whole entry, looked up): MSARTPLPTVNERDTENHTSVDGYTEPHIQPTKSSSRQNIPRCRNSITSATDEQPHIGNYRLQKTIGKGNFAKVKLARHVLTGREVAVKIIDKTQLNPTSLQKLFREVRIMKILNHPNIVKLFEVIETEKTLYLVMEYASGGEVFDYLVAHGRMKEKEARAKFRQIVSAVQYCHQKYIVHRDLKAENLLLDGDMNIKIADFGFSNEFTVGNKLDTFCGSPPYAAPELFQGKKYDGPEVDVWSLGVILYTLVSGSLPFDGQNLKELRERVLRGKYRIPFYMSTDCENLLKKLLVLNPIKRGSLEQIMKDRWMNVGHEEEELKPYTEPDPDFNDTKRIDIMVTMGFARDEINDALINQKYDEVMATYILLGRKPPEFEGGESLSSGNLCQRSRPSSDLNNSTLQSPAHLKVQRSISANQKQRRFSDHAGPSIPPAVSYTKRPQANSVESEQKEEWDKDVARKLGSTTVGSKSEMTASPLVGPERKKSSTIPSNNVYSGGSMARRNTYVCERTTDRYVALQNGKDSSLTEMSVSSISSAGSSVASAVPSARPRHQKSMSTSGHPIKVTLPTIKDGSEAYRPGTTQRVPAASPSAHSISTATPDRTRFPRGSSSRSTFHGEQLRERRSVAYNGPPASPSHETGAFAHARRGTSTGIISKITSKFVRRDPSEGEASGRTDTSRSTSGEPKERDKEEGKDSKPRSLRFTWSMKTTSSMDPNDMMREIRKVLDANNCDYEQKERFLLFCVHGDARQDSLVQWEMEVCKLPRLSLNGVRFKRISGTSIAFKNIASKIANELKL
MAP kinase-activated protein kinase 2 (Homo sapiens), sequence (P49137 whole entry, looked up): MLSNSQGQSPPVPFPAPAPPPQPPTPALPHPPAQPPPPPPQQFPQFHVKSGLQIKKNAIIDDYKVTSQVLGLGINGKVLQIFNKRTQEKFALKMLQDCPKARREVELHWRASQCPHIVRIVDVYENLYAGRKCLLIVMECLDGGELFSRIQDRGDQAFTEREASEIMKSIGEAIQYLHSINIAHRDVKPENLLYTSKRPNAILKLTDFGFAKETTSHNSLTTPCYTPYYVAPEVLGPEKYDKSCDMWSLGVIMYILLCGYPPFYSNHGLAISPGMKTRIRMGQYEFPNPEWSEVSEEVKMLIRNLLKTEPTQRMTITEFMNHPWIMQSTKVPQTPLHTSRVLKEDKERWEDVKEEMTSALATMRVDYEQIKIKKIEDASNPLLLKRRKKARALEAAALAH
MAP/microtubule affinity-regulating kinase 3 (Homo sapiens), sequence (P27448 whole entry, looked up): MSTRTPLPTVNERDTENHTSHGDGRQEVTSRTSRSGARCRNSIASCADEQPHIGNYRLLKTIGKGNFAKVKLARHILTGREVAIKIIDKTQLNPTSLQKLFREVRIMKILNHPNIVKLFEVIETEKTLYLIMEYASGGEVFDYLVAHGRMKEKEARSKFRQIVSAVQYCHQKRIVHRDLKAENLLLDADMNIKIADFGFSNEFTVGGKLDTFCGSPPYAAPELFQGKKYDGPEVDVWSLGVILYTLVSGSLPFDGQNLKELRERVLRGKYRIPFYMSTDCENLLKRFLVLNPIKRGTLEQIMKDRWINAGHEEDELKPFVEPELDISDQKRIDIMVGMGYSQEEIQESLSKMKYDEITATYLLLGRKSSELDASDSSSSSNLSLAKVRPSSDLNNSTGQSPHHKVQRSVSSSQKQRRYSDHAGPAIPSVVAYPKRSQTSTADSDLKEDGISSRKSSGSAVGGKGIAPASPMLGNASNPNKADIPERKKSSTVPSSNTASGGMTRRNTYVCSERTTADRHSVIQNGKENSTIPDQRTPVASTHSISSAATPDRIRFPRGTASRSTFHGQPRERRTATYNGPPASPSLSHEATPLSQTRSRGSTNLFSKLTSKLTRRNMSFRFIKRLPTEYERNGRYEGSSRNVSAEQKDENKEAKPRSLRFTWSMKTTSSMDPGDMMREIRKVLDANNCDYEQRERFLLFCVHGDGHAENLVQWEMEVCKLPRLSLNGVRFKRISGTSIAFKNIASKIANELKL
Serine/threonine-protein kinase Chk2 (Homo sapiens), sequence (O96017 whole entry): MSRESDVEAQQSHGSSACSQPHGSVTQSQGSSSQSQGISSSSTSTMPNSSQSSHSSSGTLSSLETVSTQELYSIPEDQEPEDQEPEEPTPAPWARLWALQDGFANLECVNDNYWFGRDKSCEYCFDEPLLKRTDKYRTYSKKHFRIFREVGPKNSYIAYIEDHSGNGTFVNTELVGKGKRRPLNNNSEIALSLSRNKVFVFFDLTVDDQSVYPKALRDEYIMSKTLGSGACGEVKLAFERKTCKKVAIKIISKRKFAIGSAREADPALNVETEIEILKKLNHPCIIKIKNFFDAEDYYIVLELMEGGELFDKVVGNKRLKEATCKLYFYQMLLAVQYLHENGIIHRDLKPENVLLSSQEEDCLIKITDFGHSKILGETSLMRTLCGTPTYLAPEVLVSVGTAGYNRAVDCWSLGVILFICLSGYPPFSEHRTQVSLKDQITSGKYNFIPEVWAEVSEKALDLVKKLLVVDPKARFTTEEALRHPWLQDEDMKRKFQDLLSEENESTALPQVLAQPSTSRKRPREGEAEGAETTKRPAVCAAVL
Calcium/calmodulin-dependent protein kinase type II subunit alpha (Homo sapiens), sequence (Q9UQM7 whole entry): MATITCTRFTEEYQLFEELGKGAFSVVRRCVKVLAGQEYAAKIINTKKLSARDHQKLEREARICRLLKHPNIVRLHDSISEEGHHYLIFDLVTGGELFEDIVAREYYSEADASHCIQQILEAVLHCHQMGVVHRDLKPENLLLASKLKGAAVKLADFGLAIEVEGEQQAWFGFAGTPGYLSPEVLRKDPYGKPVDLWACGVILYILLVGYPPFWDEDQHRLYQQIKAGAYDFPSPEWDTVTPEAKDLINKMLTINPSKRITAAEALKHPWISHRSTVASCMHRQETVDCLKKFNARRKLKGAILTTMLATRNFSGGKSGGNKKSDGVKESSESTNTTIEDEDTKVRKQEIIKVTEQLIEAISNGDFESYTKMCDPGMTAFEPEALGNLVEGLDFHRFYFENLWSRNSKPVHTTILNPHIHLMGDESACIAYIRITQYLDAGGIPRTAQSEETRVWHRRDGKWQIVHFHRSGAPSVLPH
Calcium/calmodulin-dependent protein kinase type II subunit delta (Homo sapiens), sequence (Q13557 whole entry): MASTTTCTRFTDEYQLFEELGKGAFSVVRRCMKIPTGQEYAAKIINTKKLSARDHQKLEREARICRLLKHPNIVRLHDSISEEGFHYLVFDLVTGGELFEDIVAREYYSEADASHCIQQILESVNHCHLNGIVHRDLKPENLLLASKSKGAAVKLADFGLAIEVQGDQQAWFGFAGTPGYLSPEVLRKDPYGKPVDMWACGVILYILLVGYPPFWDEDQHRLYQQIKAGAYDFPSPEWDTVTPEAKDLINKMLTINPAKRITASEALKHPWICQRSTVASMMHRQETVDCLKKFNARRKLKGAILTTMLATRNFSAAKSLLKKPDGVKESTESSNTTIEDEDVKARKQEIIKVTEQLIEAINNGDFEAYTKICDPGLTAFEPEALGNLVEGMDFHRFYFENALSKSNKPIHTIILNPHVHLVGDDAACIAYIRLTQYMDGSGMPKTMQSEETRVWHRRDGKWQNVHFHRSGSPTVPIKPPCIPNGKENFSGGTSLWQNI

On to `Nc1ncnc2occ(-c3ccc(NC(=O)Nc4cc(C(F)(F)F)ccc4F)cc3)c12`, for which the inhibition in assay [1] was 3.84% and -2.75%; in [2], 3.01% and -3.72%; in assay [3], 4.94% and 0.29%; in [4], 0.92% and -1.47%; in [5] it was 6.17% and 0.48%; in [6], 3.39% and 0.89%. Moreover, the inhibition is 3.36% and 1.22% in assay [7]; 0.48% and -3.48% in assay [8]; 2.69% and -1.74% in assay [9]; 3.18% and 0.64% in assay [10]; 4.75% and 1.06% in assay [11]; 3.65% and -1.65% in [12]. In addition, the inhibition is -4.63% in [13]; 1.16% and -1.74% in assay [14]; 1.1% and -1.65% in assay [15]; 3.46% and -1.38% in assay [16]; 13.9% and 7.55% in [17]; 1.91% and -0.63% in [18]. Besides, the inhibition in assay [19] is 3.01% and -0.26%; in assay [20] it was 1.57% and -1.4%.

`OCCCNc1nccc(-c2c(-c3ccc(F)cc3)nn3cc(C(F)(F)F)ccc23)n1`: the inhibition in [1] was 3.74%; in assay [2], 2.44%; in assay [3], 6.94%; in assay [4], 0.82%; in [5], 1.44%; in assay [6] it was -0.5%. Besides, the inhibition is -1.18% in assay [7]; 2.3% in [8]; 2.83% in [9]; -0.68% in assay [10]; 1.04% in assay [11]; 0.89% in assay [12]. Also, the inhibition in assay [13] came out at 2.29%; in [14] it was 0.94%; in assay [15], 0.71%; in assay [16], 30.2%; in assay [17] it was 36.3%; in [18], 0.69%. The inhibition in assay [19] is 3.09%; in assay [20], 0.94%.

With `Cc1nnc(-c2cccc(-c3ccc(C(=O)NCC4CC4)cc3)c2)o1`, the inhibition is 3.99% in assay [1]; 3.26% in assay [2]; 6.04% in [3]; -2.72% in assay [4]; -2.97% in [5]; 4.9% in assay [6]. For the same compound, the inhibition in assay [7] was 5.14%; in assay [8], 3.86%; in assay [9] it was 4.86%; in assay [10], 5.32%; in assay [11], 6.03%; in assay [12], 1.25%. The inhibition turned out to be 4.29% in assay [13]; 2.92% in assay [14]; 2.7% in assay [15]; 5.72% in [16]; 6.73% in assay [17]; 4.06% in assay [18]. Moreover, the inhibition is 6.5% in [19] and 4.12% in assay [20].

For the compound `O=C1Nc2ccccc2/C1=C1\CCc2cc(O)ccc21`, the inhibition in assay [1] was 8.04%; in [2], 6.22%; in [3] it was 13%; in assay [4], 0.46%; in assay [5], -0.69%; in assay [6], -1.18%. Further, the inhibition in [7] was 9.92%; in [8], 1.37%; in [9] it was 21.3%; in assay [10], -1.94%; in assay [11] it was -2.93%; in [12], 2.55%. In addition, the inhibition is 0.84% in [13]; -0.94% in assay [14]; -0.15% in [15]; -1.04% in assay [16]; -1.15% in assay [17]; 8.64% in [18]. Also, the figures for the inhibition in [19] and in assay [20] were 33.8% and 7.19%, respectively.

With `COc1ccc2ncn(-c3cc(O[C@H](C)c4ccccc4C(F)(F)F)c(C(N)=O)s3)c2c1`, the inhibition in assay [1] was 0.95%; in [2], -0.5%; in [3] it was 5.44%; in assay [4], 1.4%; in assay [5] it was 3.11%; in assay [6], 1.46%. In addition, the inhibition in assay [7] was 0.47%; in assay [8] it was -1.28%; in [9] it was -0.25%; in assay [10], -0.67%; in [11], -2.31%; in assay [12] it was -0.78%. In addition, the inhibition in assay [13] was -1.64%; in assay [14], -0.39%; in assay [15] it was -0.49%; in [16], -0.9%; in assay [17], -0.93%; in assay [18], 0.76%. Also, the inhibition is 5.8% in assay [19] and -0.92% in assay [20].
